Structures are written as SMILES. Where “and” joins values, the source holds several entries; their conditions need not be identical. Equal entries are not always repeated. Results filed as inconclusive are left out. Calls of active or inactive are those of the source. The call rests on the fitted dose curve.

Chain of Peroxisome proliferator-activated receptor delta (Homo sapiens) (Q03181 whole entry, looked up): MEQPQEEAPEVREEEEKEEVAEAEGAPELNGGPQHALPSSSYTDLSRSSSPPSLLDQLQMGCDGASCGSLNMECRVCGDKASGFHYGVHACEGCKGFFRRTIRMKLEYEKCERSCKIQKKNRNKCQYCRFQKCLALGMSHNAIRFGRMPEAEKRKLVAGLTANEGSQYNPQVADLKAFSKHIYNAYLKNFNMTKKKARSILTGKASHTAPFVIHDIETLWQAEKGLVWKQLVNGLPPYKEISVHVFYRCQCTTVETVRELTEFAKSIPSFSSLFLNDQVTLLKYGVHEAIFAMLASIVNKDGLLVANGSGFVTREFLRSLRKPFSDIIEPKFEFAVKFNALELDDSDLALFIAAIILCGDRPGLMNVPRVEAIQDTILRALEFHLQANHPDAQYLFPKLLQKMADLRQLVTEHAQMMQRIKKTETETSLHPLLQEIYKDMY
Chain of Bile acid receptor (Homo sapiens) (Q96RI1 whole entry, looked up): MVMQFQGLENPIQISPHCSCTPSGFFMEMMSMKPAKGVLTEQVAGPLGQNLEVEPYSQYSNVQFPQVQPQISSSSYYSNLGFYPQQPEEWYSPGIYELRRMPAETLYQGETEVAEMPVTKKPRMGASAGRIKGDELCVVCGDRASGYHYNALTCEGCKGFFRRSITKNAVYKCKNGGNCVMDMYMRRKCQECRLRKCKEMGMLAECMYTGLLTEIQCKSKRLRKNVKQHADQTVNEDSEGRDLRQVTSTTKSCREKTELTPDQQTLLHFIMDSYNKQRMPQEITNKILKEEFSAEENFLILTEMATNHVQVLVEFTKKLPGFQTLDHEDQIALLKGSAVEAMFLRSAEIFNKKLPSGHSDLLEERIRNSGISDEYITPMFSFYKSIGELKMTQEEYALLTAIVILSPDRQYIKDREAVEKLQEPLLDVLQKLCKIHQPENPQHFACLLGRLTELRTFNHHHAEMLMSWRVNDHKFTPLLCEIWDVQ

One test concerns the target Bile acid receptor (Homo sapiens) (UniProt Q96RI1). The experiment in a line: qHTS assay for small molecule agonists of farnesoid X receptor signaling (AID 588527).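 Further: 0% = vehicle basal and 100% = reference agonist.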 The settings on record: HEK293T FXR-UAS-bla, beta-lactamase ratio, 16 h; activation: hits give high values. Summed up: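 Read-out: beta-lactamase reporter fluorescence with CCF4 substrate in GeneBLAzer FXR-UAS-bla HEK293T cells, after 16 h compound exposure at 37 C. Response scaled between DMSO basal (0%) and chenodeoxycholic acid at 100 uM (100%).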
(Quantitative high-throughput screening tests each substance at several concentrations.)
For the compound `CCCCOCCO`, the activation is -0.315% (inactive) and -0.896% (inactive) and 3.38% (inactive).

With `C=CC(=O)OCCOCCOCCOCCOC(=O)C=C`, the activation was 26.3% (inactive).

Regarding `OB(O)O`, the activation is 1.87% (inactive) and 2.1% (inactive).

On to `CCN(Cc1cccc(S(=O)(=O)O)c1)c1ccc(C(=C2C=CC(=[N+](CC)Cc3cccc(S(=O)(=O)O)c3)C=C2)c2ccccc2S(=O)(=O)[O-])cc1`, for which the activation is -1.6% (inactive).

On to `O=C1C=CCCC1`, for which the activation is -1.48% (inactive).

`Cc1ccc(N)c(S(=O)(=O)O)c1`: the activation was 4.47% (inactive).

`CCC(C)(C)OC`: the activation is 0.74% (inactive).

As for `O=C(Cl)c1cccc([N+](=O)[O-])c1`, the activation is -3.83% (inactive).

`CCCCCCCCC1CO1` (stereo not given): the activation was 0.755% (inactive).

As to `COC(C)=O`, the activation is -0.0908% (inactive).

Turning to `C[Si](C)(C)Cl`, the activation is 1.08% (inactive).

Turning to `CCC(C)OC(=O)N1CCCCC1CCO` (stereo not given), the activation is 1.43% (inactive).

For the compound `C[Si](C)(C)O[Si](C)(C)C`, the activation was -0.871% (inactive).

`COc1cccc2sc(N)nc12`: the activation was -1.11% (inactive).

As to `C=C(C)C(=O)OCCCCCCCCCCCCCCCC`, the activation is -3.87% (inactive).

`O=C=Nc1ccc(Cc2ccc(N=C=O)cc2)cc1`: the activation was 3.57% (inactive) and 0.965% (inactive).

As to `CCCCC(CC)CNCC(CC)CCCC` (stereo not given), the activation is -2.36% (inactive).

Take `Nc1cccc([N+](=O)[O-])c1`: the activation was -0.749% (inactive).

Take `CCCCCCCCCCCO`: the activation is -0.12% (inactive).

On to `COC(=O)c1ccc(CNS(C)(=O)=O)cc1S(=O)(=O)NC(=O)Nc1nc(OC)cc(OC)n1`, for which the activation was -2.61% (inactive).

For `CCCCC(CC)COC(=O)c1ccc(C(=O)OCC(CC)CCCC)cc1` (stereo not given), the activation was 2.72% (inactive).

As for `IC(I)I`, the activation was 0.284% (inactive) and 0.834% (inactive).

For `CCCCC(CC)COS(=O)(=O)O` (stereo not given), the activation is 1.45% (inactive).

Regarding `C=C(C)C(=O)OCC(C)C`, the activation is -0.219% (inactive).

`CO/N=C1\C[C@]2(C[C@@H]3C[C@@H](C/C=C(\C)C[C@@H](C)/C=C/C=C4\CO[C@@H]5[C@H](O)C(C)=C[C@@H](C(=O)O3)[C@]45O)O2)O[C@H](/C(C)=C/C(C)C)[C@H]1C`: the activation was 6.07% (inactive).

For the compound `Cc1ccc(S(N)(=O)=O)cc1`, the activation was 0.771% (inactive) and -1.64% (inactive).

On to `NCCCCCCCCCCCC(=O)O`, for which the activation is 0.942% (inactive).

For `Cc1ccc(Cl)cc1N`, the activation was -2.98% (inactive).

As for `N#CCc1ccccc1[N+](=O)[O-]`, the activation is -1.36% (inactive).

With `COc1cc(Cl)c(OC)cc1N`, the activation was -0.889% (inactive).

For `COc1ccc([N+](=O)[O-])cc1N`, the activation was 0.186% (inactive) and -0.616% (inactive).

For `CCC(C)O` (stereo not given), the activation is 0.0237% (inactive).

As to `CCC(=O)C1C(=O)CC(C(=O)O)CC1=O` (stereo not given), the activation was -1.69% (inactive).

On to `C=C(C)C(=O)OC`, for which the activation is -1.27% (inactive).

Take `O=S(c1ccc(Cl)cc1)c1cc(Cl)c(Cl)cc1Cl` (stereo not given): the activation was 0.155% (inactive).

Regarding `Nc1cccc(O)c1`, the activation is -1.81% (inactive).

Regarding `CN(C)c1nc(=O)n(C2CCC(O)CC2)c(=O)n1C` (stereo not given), the activation was 2.83% (inactive).

In the case of `CC(/C=C/C=C(C)/C=C/C(=O)O)=C\C=C\C=C(C)\C=C\C=C(C)\C=C\C(=O)O`, the activation was 3.47% (inactive).

Take `CC(C)O.CC(C)O.CC(C)O.CC(C)O.[Ti]`: the activation is -5.62% (inactive).

As for `CCCCO`, the activation was 0.769% (inactive) and 0.512% (inactive).

A further test deals with Peroxisome proliferator-activated receptor delta (Homo sapiens) (UniProt Q03181). Kind of test: qHTS assay for small molecule agonists of peroxisome proliferator-activated receptor delta signaling (AID 588534).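 Further: 0% = DMSO basal wells and 100% = positive control agonist at 10 µM.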 The settings on record: HEK293T PPARdelta-UAS-bla, beta-lactamase ratio, 18 h; series mostly up to 76.7 µM. Summed up:
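Titration series tested in agonist mode on beta-lactamase reporter cells; 18 hrs at 37 C after a 5 hr pre-incubation. Readout: CCF4 fluorescence, 2 hrs RT. Hill equation gives EC50 and maximal response.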
Consider `CCCCOCCO`, for which the result was inactive.

As for `C=CC(=O)OCCOCCOCCOCCOC(=O)C=C`, the outcome was inactive.

For the compound `OB(O)O`, the result was inactive.

For the compound `CCN(Cc1cccc(S(=O)(=O)O)c1)c1ccc(C(=C2C=CC(=[N+](CC)Cc3cccc(S(=O)(=O)O)c3)C=C2)c2ccccc2S(=O)(=O)[O-])cc1`, the result was inactive.

As for `O=C1C=CCCC1`, the outcome was inactive.

On to `Cc1ccc(N)c(S(=O)(=O)O)c1`, for which the result was inactive.

With `CCC(C)(C)OC`, the outcome was inactive.

As for `O=C(Cl)c1cccc([N+](=O)[O-])c1`, the result was inactive.

Consider `CCCCCCCCC1CO1` (stereo not given), for which the outcome was inactive.

With `COC(C)=O`, the result was inactive.

With `C[Si](C)(C)Cl`, the result was inactive.

Turning to `CCC(C)OC(=O)N1CCCCC1CCO` (stereo not given), the result was inactive.

For `C[Si](C)(C)O[Si](C)(C)C`, the result was inactive.

Consider `COc1cccc2sc(N)nc12`, for which the result was inactive.

For the compound `C=C(C)C(=O)OCCCCCCCCCCCCCCCC`, the result was inactive.

For the compound `O=C=Nc1ccc(Cc2ccc(N=C=O)cc2)cc1`, the outcome was inactive.

On to `CCCCC(CC)CNCC(CC)CCCC` (stereo not given), for which the result was inactive.

As for `Nc1cccc([N+](=O)[O-])c1`, the outcome was inactive.

On to `CCCCCCCCCCCO`, for which the result was inactive.

As to `COC(=O)c1ccc(CNS(C)(=O)=O)cc1S(=O)(=O)NC(=O)Nc1nc(OC)cc(OC)n1`, the result was inactive.

On to `CCCCC(CC)COC(=O)c1ccc(C(=O)OCC(CC)CCCC)cc1` (stereo not given), for which the result was inactive.

With `IC(I)I`, the result was inactive.

As for `CCCCC(CC)COS(=O)(=O)O` (stereo not given), the outcome was inactive.

As to `C=C(C)C(=O)OCC(C)C`, the outcome was inactive.

Consider `CO/N=C1\C[C@]2(C[C@@H]3C[C@@H](C/C=C(\C)C[C@@H](C)/C=C/C=C4\CO[C@@H]5[C@H](O)C(C)=C[C@@H](C(=O)O3)[C@]45O)O2)O[C@H](/C(C)=C/C(C)C)[C@H]1C`, for which the outcome was inactive.

Regarding `Cc1ccc(S(N)(=O)=O)cc1`, the outcome was inactive.

As to `NCCCCCCCCCCCC(=O)O`, the result was inactive.

For `Cc1ccc(Cl)cc1N`, the outcome was inactive.

As to `N#CCc1ccccc1[N+](=O)[O-]`, the result was inactive.

In the case of `COc1cc(Cl)c(OC)cc1N`, the result was inactive.

Turning to `COc1ccc([N+](=O)[O-])cc1N`, the result was inactive.

Take `CCC(C)O` (stereo not given): the outcome was inactive.

Turning to `CCC(=O)C1C(=O)CC(C(=O)O)CC1=O` (stereo not given), the result was inactive.

`C=C(C)C(=O)OC`: the result was inactive.

With `O=S(c1ccc(Cl)cc1)c1cc(Cl)c(Cl)cc1Cl` (stereo not given), the result was inactive.

`Nc1cccc(O)c1`: the result was inactive.

For `CN(C)c1nc(=O)n(C2CCC(O)CC2)c(=O)n1C` (stereo not given), the outcome was inactive.

As for `CC(/C=C/C=C(C)/C=C/C(=O)O)=C\C=C\C=C(C)\C=C\C=C(C)\C=C\C(=O)O`, the outcome was inactive.

As for `CC(C)O.CC(C)O.CC(C)O.CC(C)O.[Ti]`, the result was inactive.

For the compound `CCCCO`, the result was inactive.

Values taken from PubChem BioAssay (NCATS).
